Cycloheximide cs – counter-screen for Shiga toxin inhibitors: cycloheximide protein synthesis inhibition. actives 12% (n = 300,000). cell reporter, cycloheximide protein synthesis inhibition counterscreen. max response, %; in the data active = max response mostly above about 13%, no sharp cut-off; inactive = mostly below about 14%; also: read at 38.3 µM for the half of the compounds with a filed dose
Shiga toxin inh – blocks Shiga toxin action in Vero cells; Vero cells, Shiga toxin protein synthesis inhibition reporter; inhibition, % at 38.7 µM; actives 9.2% (n = 290,000); AID 2315; in the data active = inhibition mostly above about 28%, no sharp cut-off; inactive = mostly below about 43%
AmpC detergent – inhibitors of E. coli AmpC beta-lactamase with detergent; Potency, µM (doses to about 114 µM), hits mostly inhibitors; actives 0.041% (n = 370,000); P00811; AmpC hydrolysis of nitrocefin, absorbance 480 nm, 0.01% Triton; also: nearly all actives have a fitted effect of over 25% in size
Target sequence (P00811 whole entry, looked up): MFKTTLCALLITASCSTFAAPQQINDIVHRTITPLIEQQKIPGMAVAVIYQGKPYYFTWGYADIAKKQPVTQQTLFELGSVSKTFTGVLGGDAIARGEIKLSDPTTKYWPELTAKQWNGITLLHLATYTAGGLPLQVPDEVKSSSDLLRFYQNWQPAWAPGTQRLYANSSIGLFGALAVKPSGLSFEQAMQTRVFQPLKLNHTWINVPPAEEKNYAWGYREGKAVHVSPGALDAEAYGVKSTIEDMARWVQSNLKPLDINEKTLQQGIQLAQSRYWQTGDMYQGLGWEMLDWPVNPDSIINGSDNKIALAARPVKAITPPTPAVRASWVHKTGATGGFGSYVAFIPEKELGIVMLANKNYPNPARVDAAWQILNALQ
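20 mM phosphate pH 7.0 + 0.01% (detergent screen) or 0.0001% Triton X-100; 5.3 nM AmpC reagent; cpd preinc 15 min RT; nitrocefin (800 uM stock) to start; A480 q20 s × 4 min; Activity was normalised to no-enzyme and no-compound control wells.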
AMA1-RON2 inh – AMA1-RON2 (P. falciparum) interaction inhibition. AID 720542. AlphaScreen AMA1-biotinylated RON2 peptide binding. actives 0.2% (n = 360,000). Potency, µM (top dose mostly 58.2 µM), hits mostly inhibitors; also: nearly all actives have a fitted effect of over 45% in size
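AMA1 (3D7) with his tag at 25 nM final met compounds first, then biotinylated RON2 peptide at 25 nM; detection used donor plus acceptor beads, 10 µg/mL apiece, read by AlphaScreen after 30 min at room temperature.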
AmpC no deterg – blocks E. coli AmpC beta-lactamase in detergent-free assay | P00811 | AmpC nitrocefin hydrolysis, absorbance 480 nm, 0.0001% Triton | Potency, µM (top dose mostly 57.1 µM), actives largely listed as inhibitors | actives 0.52% (n = 330,000) | AID 485341; also: nearly all actives have a fitted effect of over 20% in size
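20 mM phosphate pH 7.0 + 0.01% (detergent screen) or 0.0001% Triton X-100; 5.3 nM AmpC reagent; cpd preinc 15 min RT; nitrocefin (800 uM stock) to start; A480 q20 s × 4 min; Activity was normalised to no-enzyme and no-compound control wells.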
SARS PLpro yeast – inhibitors of SARS-CoV papain-like protease in yeast. S. cerevisiae expressing SARS-CoV PLpro, growth rescue. Potency, µM (titrated, usually from 32.9 µM), hits mostly activators. actives 0.19% (n = 330,000). AID 485353; calls by dose curve; also: nearly all actives have a fitted effect of over 55% in size
Numbers stand for hits; 0 = inactive; ? = inconclusive; - = no result shown; [ ] = another dose, or the depositor's remark. The full list was thinned out, with hits kept by preference. Unless noted, calls follow the shape of the dose curve; as a rule, active = well fitted curve in the direction sought with a large enough effect; inconclusive = small, poorly fitted or top-dose-only effect, or another doubt; inactive = no such curve, though single readings can be large; an effect the other way counts as inactive or inconclusive.

SMILES	Cycloheximide cs	Shiga toxin inh	AmpC detergent	AMA1-RON2 inh	AmpC no deterg	SARS PLpro yeast
Cc1nnc(NC(=O)CSc2ccccn2)s1	0	0	?	0	0	0
Clc1cccc(-c2nc(-c3ccccn3)no2)c1	0	0	0	0	0	0
Oc1ccc2ccccc2c1C=NC12CN3CCN(CN(C3)C1)C2	0	0	0	0	0	0
CC(C)(C)N1C(=O)c2ccc(C(=O)Nc3ccc(-c4nc5ccccc5[nH]4)cc3)cc2C1=O	29	47	0	0	0	0
CC(C)c1ccc(NC(=O)c2ccc3snnc3c2)cc1	0	0	0	0	0	0
COc1ccccc1NC(=O)N1CCCC1C(=O)Nc1ccc2c(c1)OCO2 (centres undefined)	0	0	0	0	0	0
COc1cccc(N=C2NC(=O)/C(=C/c3cc([N+](=O)[O-])ccc3O)S2)c1	0	0	0	0	0	0
c1coc(-c2nn3c(-c4ccco4)nnc3s2)c1	10	0	0	0	0	0
O=C(Nc1ccccc1F)c1ccc(CSc2ncccn2)cc1	30	86	?	0	0[2.29 µM]	0
COCCCNC(=O)[C@H](Cc1ccccc1)NC(=O)CC[C@H]1O[C@@H](n2ccc(=O)[nH]c2=O)[C@H](O)[C@@H]1O	-	-	-	0	-	-
COc1cccc(OC)c1C(=O)NC(=S)Nc1ccc2c(c1)OCCO2	34	42	0	0	0	0
COc1ccc(/C=C/C(=O)Nc2cccc(C(C)=O)c2)cc1	60	68	0	0	0	0
Clc1ccc(-c2cn3nc4c(nc3n2)CCCC4)cc1	37	88	?	0	0	0
Cn1nnnc1SCc1ccc(C(=O)Nc2ccccc2F)cc1	32	45	0	0	0	0
COc1cc(/C=C(\NC(C)=O)C(=O)Nc2ccc(NC(C)=O)cc2)ccc1OC(C)=O	0	0	0	0	0	0
Cc1cc(C(=O)COC(=O)c2ccc(N)c([N+](=O)[O-])c2)c(C)n1Cc1ccc2c(c1)OCO2	0	0	0	0	0	0
COc1ccccc1NC(=O)c1ccc2nsnc2c1	26	107	0	0	0	0
O=C(Nc1ccc(N2CCOCC2)cc1)c1ccc([N+](=O)[O-])o1	37	59	?	0	0	0
O=c1ccc(N=Nc2ccccc2)ccc1O	23	0	0	0	?	0
COc1ccc2nc(/N=C(\N)NC(=O)N3c4ccccc4Sc4ccccc43)nc(C)c2c1	0	0	?	0	0	0
C=CCn1c(C)cc(C(=O)COC(=O)c2ccc3c(c2)NC(=O)CS3)c1C	18	39	0	0[2.32 µM]	0	0
O=C(/C=C/Sc1ccc(C(F)(F)F)cn1)c1ccccc1	22	0	0	0	0	0
CC(C)[C@H](NC(=O)c1ccco1)C(=O)OCC(=O)N1CC(=O)Nc2ccccc21	0	0	0	0	0	0
Cc1ccc(-c2[nH]nc(N)c2N=Nc2ccccc2C)cc1	0	0	0	0	0	0
CC(C)(C)C(=O)COC(=O)c1ccc(N)c([N+](=O)[O-])c1	43	83	0	0	0	0
SMILES	Cycloheximide cs	Shiga toxin inh	AmpC detergent	AMA1-RON2 inh	AmpC no deterg	SARS PLpro yeast
CCOC(=O)N1CCN(CC(=O)Nc2c(C(=O)OC)[nH]c3cccc(Cl)c23)CC1	0	0	0	0	0	0
COc1ccc(NC(=O)C2CCCN(S(=O)(=O)c3ccc4c(c3)CCCN4C(C)=O)C2)cc1Cl (centres undefined)	0	0	0	0	0	0
COc1ccc(C(=O)Nc2ccccc2C(=O)N/N=C/c2ccccn2)cc1OC	34	45	0	0	0	0
CC(=O)NC(C)Cc1ccccc1 (centres undefined)	0	0	0	0	0	0
O=C(Nc1ccc(N2CCCC2)c(Cl)c1)c1ccc(Br)o1	41	0	0	0	0	0
CCc1nnc(NC(=O)CSc2nncc(=O)n2N)s1	0	0	0	0	0	0
NS(=O)(=O)c1ccc(NC(=O)c2ccc(S(=O)(=O)N3CCc4ccccc43)cc2)cc1	0	0	0	0	18µM	0
O=C1CN(C(=S)NC(=O)c2ccc(-c3ccccc3)cc2)CCN1	15	0	?	0	0[2.29 µM]	0
CC(C)N(CCc1ccncc1)C(=O)Nc1ccc(F)cc1	0	0	0	0	0	0
O=C(Nc1ccccc1N1CCCC1)c1ccc(Br)o1	9.2	0	0	0	0	0
COc1ccccc1-c1nn2c(-c3ccccc3Cl)nnc2s1	0	0	?	-	0	0
O=C(CCl)NCC1CCCO1 (centres undefined)	0	0	?	0	0[11.4 µM]	0
CCOC(=O)N1CCN(c2c(NCc3cccs3)c(=O)c2=O)CC1	0	0	0	0	0	0
Cc1ccc(NC(=O)c2ccc3snnc3c2)cc1	18	0	0	0	0	0
COc1ccc(C(=O)Nc2cc(C)c(NC(=O)c3ccccn3)cn2)cc1	40	48	0	0	0	0
Cc1ccc(C(=O)Nc2ccc(-c3nc4ccccc4o3)cc2)cc1Cl	-	-	0	-	-	-
O=C(c1ccccn1)N1CCCC(N2CCN(Cc3ccc4c(c3)OCO4)CC2)C1 (centres undefined)	0	0	0	0	0	0
COc1ccc(NC(=S)NC(=O)c2csnn2)cc1	0	0	0	0	0	0
CC(C)N1CN=C(Nc2nc3ccccc3o2)NC1	37	37	0	0	0	0
O=C(Nc1ccc(Cl)c(Cl)c1)N1CCC(N2CCCCC2)CC1	0	0	0	0	0	0
CC(=O)Nc1nnc(SCc2ccc(C(=O)Nc3ccccc3F)cc2)s1	0	0	0	0	0	0
CCCCSc1ccc2nc(-c3ccc(C#N)cc3)cn2c1	58	0	0	0	0	0
O=C(CSc1ccc(C(F)(F)F)cn1)Nc1ccccc1	0	0	0	0	0	0
CSCCC1COC(c2cccs2)=N1 (centres undefined)	39	65	0	0	0	0
CN(c1ccc(F)cc1)S(=O)(=O)c1ccc(Cl)c(C(=O)NCC2CCCO2)c1 (centres undefined)	-	-	0	0	0	0
SMILES	Cycloheximide cs	Shiga toxin inh	AmpC detergent	AMA1-RON2 inh	AmpC no deterg	SARS PLpro yeast
Fc1ccc(-c2nnc(SCc3cccnc3)o2)cc1	26	66	0	0	0	0
Cc1nc(N)sc1N=Nc1ccc(Br)cc1	65	127	0	0	0	0
COc1ccc(-n2nc(C(=O)NCC(=O)NC(C)C)c3ccccc3c2=O)c(OC)c1	0	0	0	0	0	0
O=C(Nc1ccc(Cl)c(Cl)c1)N1CCCCCC1	51	90	0	0	0	0
CC1CCN(c2ccc(NC(=S)NC(=O)c3ccco3)cc2)CC1	19	72	0	0	0	0
CCC(=O)N/C(N)=N/c1nc(C)c2cc(OC)ccc2n1	23	71	0	0	0	0
Cn1nc(C(=O)Nc2cccc(Cl)c2)cc1C(=O)Nc1cccc(Cl)c1	0	0	0	0	16µM	0
CCCC(=O)Nc1cccc(NC(=O)c2ccc(C)c([N+](=O)[O-])c2)c1	0	0	0	0	0	0

Screening results as filed in PubChem.
